Laboratory results published in the supplement of paper PMC9694430.
Structures can show the parent of a compound that is named as a salt.

Legend:
Assay in all cases: thermal shift delta Tm vs DMSO control; higher = stronger stabilization (binding)
Settings in all cases: 12.5 µM; protein concentration 2 µM
LOC_OS02G45750-cb003 = system: LOC_OS02G45750-cb003
Summary of the method: (§1)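 The melting temperature shift given here is a triplicate mean, measured against protein that received only DMSO. Melting temperatures came from Boltzmann fits of differential scanning fluorimetry data on E. coli-expressed, purified rice kinase domain constructs. Each 19.5 μl well contained 2 μM kinase, 100 mM potassium phosphate pH 7.5, 150 mM NaCl, 10% glycerol, 5 × SYPRO Orange and compound in DMSO. Plates were scanned from 25°C to 95°C at 0.05°C/s.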

LOC_OS02G54510-cb004 = system: LOC_OS02G54510-cb004
Summary of the method: as §1

LOC_OS03G04050-cb001 = system: LOC_OS03G04050-cb001
Summary of the method: as §1

LOC_OS03G12390-cb001 = system: LOC_OS03G12390-cb001
Summary of the method: as §1

LOC_OS03G27990-cb004 = system: LOC_OS03G27990-cb004
Summary of the method: as §1

LOC_OS03G50450-cb001 = system: LOC_OS03G50450-cb001
Summary of the method: as §1

LOC_OS03G50810-cb003 = system: LOC_OS03G50810-cb003
Summary of the method: as §1

LOC_OS04G35114-cb001 = system: LOC_OS04G35114-cb001
Summary of the method: as §1

LOC_OS04G38480-cb003 = system: T1, LOC_OS04G38480-cb003
T1 sequence (whole entry): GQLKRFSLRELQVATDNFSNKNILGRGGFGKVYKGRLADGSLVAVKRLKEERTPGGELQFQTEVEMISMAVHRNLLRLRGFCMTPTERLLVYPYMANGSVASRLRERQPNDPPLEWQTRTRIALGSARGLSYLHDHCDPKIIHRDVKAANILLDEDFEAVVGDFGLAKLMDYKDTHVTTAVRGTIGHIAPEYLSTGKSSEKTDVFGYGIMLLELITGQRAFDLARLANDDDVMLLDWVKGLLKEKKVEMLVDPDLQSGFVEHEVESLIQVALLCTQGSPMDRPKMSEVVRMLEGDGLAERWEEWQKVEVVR
Summary of the method: as §1

LOC_OS04G41100-cb001 = system: T2, LOC_OS04G41100-cb001
T2 sequence (whole entry): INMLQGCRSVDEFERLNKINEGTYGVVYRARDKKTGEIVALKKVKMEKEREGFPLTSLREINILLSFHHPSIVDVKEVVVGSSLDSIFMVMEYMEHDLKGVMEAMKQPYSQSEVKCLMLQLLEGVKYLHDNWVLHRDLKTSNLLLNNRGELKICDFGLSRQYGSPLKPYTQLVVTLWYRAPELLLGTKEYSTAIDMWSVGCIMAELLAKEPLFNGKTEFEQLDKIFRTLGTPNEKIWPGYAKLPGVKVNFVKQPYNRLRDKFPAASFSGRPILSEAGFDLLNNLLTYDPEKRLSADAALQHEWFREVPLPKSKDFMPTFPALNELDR
Summary of the method: as §1

LOC_OS04G57630-cb004 = system: LOC_OS04G57630-cb004
Summary of the method: as §1

LOC_OS05G07850-cb002 = system: LOC_OS05G07850-cb002
Summary of the method: as §1

LOC_OS05G16824-cb004 = system: LOC_OS05G16824-cb004
Summary of the method: as §1

LOC_OS05G28520-cb001 = system: LOC_OS05G28520-cb001
Summary of the method: as §1

LOC_OS05G30820-cb001 = system: LOC_OS05G30820-cb001
Summary of the method: as §1

LOC_OS05G43570-cb004 = system: LOC_OS05G43570-cb004
Summary of the method: as §1

LOC_OS06G16330-cb003 = system: LOC_OS06G16330-cb003
Summary of the method: as §1

LOC_OS06G22820-cb001 = system: T3, LOC_OS06G22820-cb001
T3 sequence (whole entry): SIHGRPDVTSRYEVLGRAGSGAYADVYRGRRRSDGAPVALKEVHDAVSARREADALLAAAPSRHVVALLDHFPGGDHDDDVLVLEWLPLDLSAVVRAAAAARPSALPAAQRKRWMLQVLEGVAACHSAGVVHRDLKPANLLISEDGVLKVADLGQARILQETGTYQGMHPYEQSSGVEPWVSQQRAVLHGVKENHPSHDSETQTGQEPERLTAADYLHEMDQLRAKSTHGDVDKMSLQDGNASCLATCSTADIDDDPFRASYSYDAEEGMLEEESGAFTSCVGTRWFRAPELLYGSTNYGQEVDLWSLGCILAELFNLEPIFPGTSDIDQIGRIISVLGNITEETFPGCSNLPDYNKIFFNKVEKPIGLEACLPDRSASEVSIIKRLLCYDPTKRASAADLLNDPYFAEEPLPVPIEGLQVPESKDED
Summary of the method: as §1

LOC_OS07G06570-cb004 = system: LOC_OS07G06570-cb004
Summary of the method: as §1

LOC_OS07G07230-cb001 = system: LOC_OS07G07230-cb001
Summary of the method: as §1

Sequence of LOC_OS06G16330-cb003 (as listed by the source): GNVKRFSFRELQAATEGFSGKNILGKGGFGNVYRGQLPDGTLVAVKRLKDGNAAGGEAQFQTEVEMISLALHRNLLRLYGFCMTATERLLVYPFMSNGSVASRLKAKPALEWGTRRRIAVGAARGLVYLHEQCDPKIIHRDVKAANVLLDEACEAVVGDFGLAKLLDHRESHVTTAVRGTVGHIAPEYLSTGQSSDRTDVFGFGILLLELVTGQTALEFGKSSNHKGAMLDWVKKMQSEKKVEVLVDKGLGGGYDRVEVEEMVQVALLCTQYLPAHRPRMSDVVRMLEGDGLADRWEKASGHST

Row | SMILES | thermal shift delta Tm (LOC_OS02G45750-cb003) [°C] | thermal shift delta Tm (LOC_OS02G54510-cb004) [°C] | thermal shift delta Tm (LOC_OS03G04050-cb001) [°C] | thermal shift delta Tm (LOC_OS03G12390-cb001) [°C] | thermal shift delta Tm (LOC_OS03G27990-cb004) [°C] | thermal shift delta Tm (LOC_OS03G50450-cb001) [°C] | thermal shift delta Tm (LOC_OS03G50810-cb003) [°C] | thermal shift delta Tm (LOC_OS04G35114-cb001) [°C] | thermal shift delta Tm (LOC_OS04G38480-cb003) [°C] | thermal shift delta Tm (LOC_OS04G41100-cb001) [°C] | thermal shift delta Tm (LOC_OS04G57630-cb004) [°C] | thermal shift delta Tm (LOC_OS05G07850-cb002) [°C] | thermal shift delta Tm (LOC_OS05G16824-cb004) [°C] | thermal shift delta Tm (LOC_OS05G28520-cb001) [°C] | thermal shift delta Tm (LOC_OS05G30820-cb001) [°C] | thermal shift delta Tm (LOC_OS05G43570-cb004) [°C] | thermal shift delta Tm (LOC_OS06G16330-cb003) [°C] | thermal shift delta Tm (LOC_OS06G22820-cb001) [°C] | thermal shift delta Tm (LOC_OS07G06570-cb004) [°C] | thermal shift delta Tm (LOC_OS07G07230-cb001) [°C]
1 | CC(C)(C)NC(=O)c1cncn1C1CCN(c2ccc(-c3nnc(C(F)(F)F)o3)cn2)CC1 | 0.9 | 0.27 | 0.48 | -0.08 | 0.32 | 0.7 | 0.36 | -0.3 | 1.43 | 0.3 | -0.11 | 0.05 | 0.92 | -0.42 | 0.02 | -0.06 | -0.23 | 0.29 | 1.08 | 0.57
2 | N=C(N)NC(=N)NCCc1ccccc1 [Phenformin HCl] | 0.17 | -0.29 | 0.17 | -0.23 | 0.15 | 0.26 | 0.78 | -0.12 | 0.97 | -0.08 | 0.25 | -0.02 | -6.46 | 0.39 | 0.48 | 0.27 | -0.35 | 0.41 | 0.53 | -0.03
3 | Nc1ncnc2c1c(-c1cnc3[nH]ccc3c1)nn2C1CCCC1 | 2.27 | 3.34 | 0.54 | 5.27 | 1.19 | 0.86 | 0.88 | 4.32 | 1.28 | 0.51 | 0.91 | 4.79 | 1.22 | 0.54 | 0.76 | 1.19 | 3.18 | 0.34 | 0.72 | 0.21
4 | CN1c2ccccc2C(=O)Nc2cnc(Nc3ccc(N4CCC(O)CC4)cc3)nc21 | 5.71 | 2.78 | 0.24 | 2.56 | 1.24 | -0.12 | 2.29 | 3.85 | 3.65 | 0.15 | 2.68 | 11.7 | 3.76 | 0.16 | 1.15 | 0.33 | 8.37 | 0.43 | 0.89 | 1.4
5 | Nc1ccc(-c2ccc3ncc4ccc(=O)n(-c5cccc(C(F)(F)F)c5)c4c3c2)cn1 [Torin 2] | 2.36 | -0.06 | 0.2 | 0.23 | 0.43 | 0.37 | 0.92 | 2.97 | 0.88 | 0.27 | 0.09 | 9.25 | 2.46 | 0.76 | 0.48 | 0.35 | 2.11 | 0.56 | 1.44 | 0.3
6 | CCOC(=O)c1cnc2ccc(-c3cncc(NS(=O)(=O)c4ccccc4)c3)cn12 | 1.34 | 0.07 | 0.25 | 0.45 | 0.16 | 0.7 | 0.65 | 1.78 | 1.81 | 0.65 | 0.28 | 3.75 | 1.63 | 0.65 | 0.47 | 0.51 | 2.32 | 0.38 | 0.45 | 0.1
7 | CC(C)n1ncnc1-c1cn2c(n1)-c1ccc(O[C@@H](C)C(N)=O)cc1OCC2 | 0.39 | 0.04 | 0.37 | 0.09 | 0.14 | 0.37 | 0.53 | 0.71 | 0.74 | 0.13 | -0.03 | -0.96 | -0.54 | 0.38 | 0.25 | 0.23 | -0.02 | 0.43 | 0.88 | 0.22
8 | O=C(Cc1ccc(-c2ccc(OCCN3CCOCC3)cc2)cn1)NCc1ccccc1 | 0.29 | 0.08 | 0.31 | 0.07 | 0.38 | 0.47 | 0.43 | 0.43 | 0.12 | 0.27 | 0.12 | 0.35 | -2.04 | 0.32 | 0.37 | 0.34 | -0.02 | 0.6 | 0.25 | -0.12
9 | COc1ccc([C@@H]2OC[C@H]3[C@@H]2CO[C@@H]3c2ccc(O[C@@H]3O[C@H](CO)[C@@H](O)[C@H](O)[C@H]3O)c(OC)c2)cc1OC [Forsythin] | 0.82 | -0.05 | 0.35 | 0.34 | 0.18 | 0.11 | 0.2 | -0.23 | -0.32 | -0.14 | -0.22 | -0.42 | -9.57 | 0.25 | -0.02 | 0.21 | -0.18 | 0.41 | 0.89 | 0.9
10 | CCCCCCCCc1ccc(CCC(N)(CO)CO)cc1 [Fingolimod (FTY720) HCl] | -0.8 | -0.96 | -0.79 | -1.7 | -0.42 | -0.24 | -1.68 | -0.12 | 0.32 | 0.19 | -0.4 | 1.83 | -4.01 | -0.43 | -0.07 | -1.13 | -1.94 | 0.07 | 0.28 | -1.48
11 | COc1ccc(-c2nc(N3CCOCC3)c3sc(CN(C)c4ncc(C(=O)NO)cn4)cc3n2)cn1 | 0.52 | 0.27 | 0.23 | -0.11 | 0.18 | -0.05 | 0.23 | 0.64 | 0.82 | 0.24 | 0 | 0.02 | -1.81 | 0.86 | 0.56 | 0.42 | -0.08 | 0.84 | 0.56 | 0.26
12 | Nc1nc(Nc2ccc(S(N)(=O)=O)cc2)nn1C(=O)c1c(F)cccc1F | 9.34 | 2.82 | -0.19 | 9.07 | 3.59 | 0.97 | 3.42 | 4.58 | 2.97 | 2.3 | 1.19 | 12.5 | 8.94 | 0.98 | 1.95 | 0.82 | 8.67 | -0.12 | 1.81 | 0.21
